Among the data in paper PMC7819943, “Rice protein-binding microarrays: a tool to detect cis-acting elements near promoter regions in rice” are binding signal values, retold here.

Over roughly 39,000 sequences, “fluorescence intensity (a.u.)” has its median near 4,300; the highest 2% begin near 39,000. This is one part of a sample in which the highest values are shown more often than they occur.

The target in this experiment is T1, OsSMF1 (Oryza sativa, UniProt Q6ZLB0 1-436).
T1 sequence: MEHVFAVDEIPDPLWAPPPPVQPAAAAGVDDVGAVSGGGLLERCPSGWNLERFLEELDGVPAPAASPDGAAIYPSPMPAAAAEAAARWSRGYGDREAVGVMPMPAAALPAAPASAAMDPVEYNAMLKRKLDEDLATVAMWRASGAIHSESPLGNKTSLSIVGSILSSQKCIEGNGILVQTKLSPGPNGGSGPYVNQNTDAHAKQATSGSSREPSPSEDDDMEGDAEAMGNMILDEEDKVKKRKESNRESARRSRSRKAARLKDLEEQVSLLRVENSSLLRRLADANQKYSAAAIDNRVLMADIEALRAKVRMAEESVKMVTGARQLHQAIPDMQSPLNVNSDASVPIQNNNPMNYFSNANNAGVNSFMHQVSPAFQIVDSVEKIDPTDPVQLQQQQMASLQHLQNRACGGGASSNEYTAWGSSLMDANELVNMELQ
Kind of experiment: protein-binding microarray (RPBM); PBS, 2% BSA, 51.3 ng/ul salmon testes DNA, 50 uM zinc acetate, 200 nM TF, 25 C, 1 h; high values mean tight binding. The note with it: protein: recombinant; tags: N-terminal polyhistidine and DsRed monomer fusion (pET32a); chain copies: 2; label: CyDye5-dUTP incorporated in the synthesized complementary strand; 3' TTTTT single-stranded linker to array surface; dsDNA, one strand shown. In a few lines:
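The binding signal is fluorescence intensity per array feature (arbitrary units). Readings came from an Axon 4000B scanner after a washed, 2% BSA-blocked, double-stranded custom Agilent array had been incubated for 1 h at 25 °C with 200 nM protein and 50 µM zinc acetate. The protein was a Ni–NTA-purified transcription factor fused N-terminally to polyhistidine and DsRed, expressed in E. coli BL21-CodonPlus.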
On to “GCGTGCCGAAGGTGTGTCCCCTGCACCGGCTCCGGCAGGTCGGAGTCACCTAGTGCAG”, for which the binding signal is 9960 fluorescence intensity (a.u.).
The result for “GCACAACCGCACACGAGACGACGTCACCCACAACCGCACGCGGAGTCACCTAGTGCAG” reads 6040 fluorescence intensity (a.u.); that for “GCGGTTTCCTAGTTGACTGACCAAACAATTCATATATATTCGGAGTCACCTAGTGCAG”, 6140 fluorescence intensity (a.u.).
As for “CACGGACGCAAGGGGCCTGCTAAGCCTCTACAACGCAGCGCGGAGTCACCTAGTGCAG”, the figure is 41800 fluorescence intensity (a.u.); as for “ATTCGTTATACTAGGTGACATCTCATCTAATATTTGTTTACGGAGTCACCTAGTGCAG”, 4270 fluorescence intensity (a.u.); as for “GGAGTGGCGGGGTTGCGGCATTGGGAGCTGACGTGGCCGCCGGAGTCACCTAGTGCAG”, 25400 fluorescence intensity (a.u.).
The result for “TTGAACCAACACTATATCATACACCTAGTCACCTACTCCTCGGAGTCACCTAGTGCAG” reads 4770 fluorescence intensity (a.u.).
As to “TCTAGACAATCAAGCCGCTAGAAGTTTCATAGAGTGGTAGCGGAGTCACCTAGTGCAG”, the binding signal was 7160 fluorescence intensity (a.u.).
As for “TAATTCAGCTTAATAAATTCGTCCAGCTGTTTACTGACTGCGGAGTCACCTAGTGCAG”, the figure is 52800 fluorescence intensity (a.u.).
Consider “TGAATCTATACACTCTTCTATTCAGATTCGTTGTACTATGCGGAGTCACCTAGTGCAG”, for which the binding signal was 3870 fluorescence intensity (a.u.).
On to “CATGCAGTCAATAGTGTGACTGTAACTTAAACGGTCACACCGGAGTCACCTAGTGCAG”, for which the binding signal was 3750 fluorescence intensity (a.u.).
Consider “TTCCTGACTTCCTCCTCCCTTTCTTCTCTCGCCGCCGAGACGGAGTCACCTAGTGCAG”, for which the binding signal is 41400 fluorescence intensity (a.u.).
As for “TTCCAGTCCACCGTGGCGGTGGCGCGTCAGCTTTCCAGCCCGGAGTCACCTAGTGCAG”, the binding signal is 12000 fluorescence intensity (a.u.).
As for “TCCGTTGAGATCAGCACTTTCTAGCAGCTGTACAAGAGACCGGAGTCACCTAGTGCAG”, the figure is 3740 fluorescence intensity (a.u.); as for “GTAGCTGTTAAGTTCCATCTCGTCAGCAGCTGCCTGCAGACGGAGTCACCTAGTGCAG”, 3210 fluorescence intensity (a.u.).
As for “TTAATGCATACTGACAGCTGTTTATGTGCTTCAAATTTACCGGAGTCACCTAGTGCAG”, the figure is 4700 fluorescence intensity (a.u.); as for “CGACTGAAGACTTGGACACGGTCAGTCTTTCTGCCGTGTTCGGAGTCACCTAGTGCAG”, 5080 fluorescence intensity (a.u.).
As for “CCGTTGCCGCGCCGTGGACCGACAGCCACTGACGTCACCCCGGAGTCACCTAGTGCAG”, the figure is 18600 fluorescence intensity (a.u.); as for “GTATCCATATATCCGATATGACACGCCAAAACTTTACACCCGGAGTCACCTAGTGCAG”, 4870 fluorescence intensity (a.u.).
Turning to “ATTTAATAACTTCTATGGACAATATGTGCCCTGAAACTACCGGAGTCACCTAGTGCAG”, the binding signal is 48800 fluorescence intensity (a.u.).
The result for “GTAGAAAGCAGGGATAAAGTATTGGTGGAGATGTCACGCCCGGAGTCACCTAGTGCAG” reads 3560 fluorescence intensity (a.u.).
Regarding “GAGGTGTACCACTAAGTGTGTACGTGTATAGTGGGGCGTGCGGAGTCACCTAGTGCAG”, the binding signal was 7420 fluorescence intensity (a.u.).
As to “ATTATTTAAGTGATGATATGTAAATAACGAGTGAAGTTTTCGGAGTCACCTAGTGCAG”, the binding signal was 3400 fluorescence intensity (a.u.).
The result for “CGTCTCGCCGGAGCGTTGACGAGGACCTCTCTACTCTTCACGGAGTCACCTAGTGCAG” reads 3680 fluorescence intensity (a.u.).
The result for “TTCATATCATATACGTACACGTGGAATAATTTGTAATTATCGGAGTCACCTAGTGCAG” reads 9010 fluorescence intensity (a.u.); that for “ACAATTACTGTATTGTGCATATAAGCTGCATATCTATCACCGGAGTCACCTAGTGCAG”, 39900 fluorescence intensity (a.u.).
As for “AACGGGGCCTCGTAGCAACAGCTCTGACGCACGTGACCTCCGGAGTCACCTAGTGCAG”, the binding signal was 5400 fluorescence intensity (a.u.).
The result for “CTCCAGCAGCTGCTCGCTCGTCATCACCGCGATGCTGCCGCGGAGTCACCTAGTGCAG” reads 3490 fluorescence intensity (a.u.); that for “AGGGCGCTTTTGGCTGACATGGCGCCTACGTGGCTTGTTTCGGAGTCACCTAGTGCAG”, 28100 fluorescence intensity (a.u.); that for “CGGAAACAGATCATCAAACCCATACGTCAGTGATCCAAGTCGGAGTCACCTAGTGCAG”, 3410 fluorescence intensity (a.u.).
The result for “TTCAGGATGAATGGTACGTAACATGATAGGACACTATTCACGGAGTCACCTAGTGCAG” reads 48700 fluorescence intensity (a.u.); that for “TTTGGCATACCTGGAGCAGATCAGGCAGCACATGGCGAGGCGGAGTCACCTAGTGCAG”, 25600 fluorescence intensity (a.u.).
The result for “CGCCATCGCCAACGCCAACGCCTCCGCGGACTCCATTGTCCGGAGTCACCTAGTGCAG” reads 3650 fluorescence intensity (a.u.).
For “ATATGTGCTGGCCGCTGAGGTATACAGTATATGGGCCAACCGGAGTCACCTAGTGCAG”, the binding signal is 3580 fluorescence intensity (a.u.).
“CCGGACCAAAATGACGTGCCTTAGGCCGGGCCGCCAGCCTCGGAGTCACCTAGTGCAG”: the binding signal is 3830 fluorescence intensity (a.u.).
The result for “GTGCTGGCCAAATGGGCCGGGCCAAGGCCTCGGTAACCACCGGAGTCACCTAGTGCAG” reads 42300 fluorescence intensity (a.u.); that for “ATCTGTCTTTGTTTGAAATCAGATTGGTTCAAAACAAGCGCGGAGTCACCTAGTGCAG”, 21900 fluorescence intensity (a.u.).
With “CAAATTTTAATCCTAGAAAAGCTTATATTTGAAGGAGAAGCGGAGTCACCTAGTGCAG”, the binding signal was 31100 fluorescence intensity (a.u.).
As for “AGTTGATAAATTTCAGAAAATTTTGATGACAAAGCAAAGCCGGAGTCACCTAGTGCAG”, the figure is 5580 fluorescence intensity (a.u.).
As for “CTTTTCACGGATCCTAATTTTGACAGGCAAAGAAAGAAAGCGGAGTCACCTAGTGCAG”, the figure is 41700 fluorescence intensity (a.u.); as for “GTCCCGCGCATTGGCGACGCGCGACCGGCACGGTCCCGCACGGAGTCACCTAGTGCAG”, 13500 fluorescence intensity (a.u.); as for “CTGACGACCCGGATCAACCATTGGCAGCAGCTCCTGTACACGGAGTCACCTAGTGCAG”, 3580 fluorescence intensity (a.u.).
